PubChem BioAssay AID1159580 (chemical genetic matrix, 2015)
Hit rate of the full screen: of about 5,500 compounds, about 2,000 (36%) were called active. Another 18% or so got no clear call; they are omitted. This is one part of the list. A number with no mark means an inactive call. Cut-off read from the data, not from the text of the source: active = normalized growth mostly below about 0.91 (no sharp cut-off); inconclusive = no clear call, values can overlap the other calls; inactive = mostly above about 0.92.

Assay: chemical genetic growth profiling, strain panel (AID 1159580);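 note: tested at 20 µM; growth read once vehicle control cultures reached saturation at 30 °C; 1 = growth at the plate median or of vehicle wells; lower values mean less growth of the strain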
Conditions: S. cerevisiae deletion strains, growth OD

Compound: CCC(=O)NCC[C@@H]1CCc2ccc3c(c21)CCO3
- normalized growth (locus YAL021C, strain ccr4, active compounds read low): 1.03
- normalized growth (locus YAL026C, strain drs2, active compounds read low): 1.01
- normalized growth (locus YAL030W, strain snc1, active compounds read low): 1.01
- normalized growth (locus YBL061C, strain skt5, active compounds read low): 1.02
- normalized growth (locus YBR009C, strain hhf1, active compounds read low): 0.987
- normalized growth (locus YBR023C, strain chs3, active compounds read low): 1.02
- normalized growth (locus YBR171W, strain sec66, active compounds read low): 1
- normalized growth (locus YBR231C, strain swc5, active compounds read low): 0.993
- normalized growth (locus YBR279W, strain paf1, active compounds read low): 1.02
- normalized growth (locus YCL011C, strain gbp2, active compounds read low): 1
- normalized growth (locus YCL016C, strain dcc1, active compounds read low): 1.04
- normalized growth (locus YCL061C, strain MRC1, active compounds read low): 0.988
- normalized growth (locus YCL069W, strain vba3, active compounds read low): 1
- normalized growth (locus YCR088W, strain abp1, active compounds read low): 1.01
- normalized growth (locus YDL005C, strain med2, active compounds read low): 0.995
- normalized growth (locus YDL040C, strain nat1, active compounds read low): 1
- normalized growth (locus YDR001C, strain nth1, active compounds read low): 1
- normalized growth (locus YDR069C, strain doa4, active compounds read low): 0.982
- normalized growth (locus YDR137W, strain rgp1, active compounds read low): 1.04
- normalized growth (locus YDR159W, strain sac3, active compounds read low): 0.924
- normalized growth (locus YDR195W, strain ref2): 1.01
- normalized growth (locus YDR297W, strain sur2, active compounds read low): 0.989
- normalized growth (locus YDR334W, strain swr1, active compounds read low): 1
- normalized growth (locus YDR335W, strain msn5, active compounds read low): 0.998
- normalized growth (locus YDR392W, strain spt3, active compounds read low): 0.988
- normalized growth (locus YEL003W, strain gim4, active compounds read low): 0.972
- normalized growth (locus YEL037C, strain rad23, active compounds read low): 1.01
- normalized growth (locus YEL061C, strain CIN8 (second series), active compounds read low): 0.991
- normalized growth (locus YER015W, strain faa2, active compounds read low): 1
- normalized growth (locus YER016W, strain bim1, active compounds read low): 1.02
- normalized growth (locus YER111C, strain swi4, active compounds read low): 1.03
- normalized growth (locus YER155C, strain BEM2 (second series), active compounds read low): 1.06
- normalized growth (locus YFR010W, strain ubp6, active compounds read low): 0.953
- normalized growth (locus YGL167C, strain pmr1, active compounds read low): 1
- normalized growth (locus YGL173C, strain kem1, active compounds read low): 0.978
- normalized growth (locus YGL227W, strain vid30, active compounds read low): 1.01
- normalized growth (locus YGL240W, strain doc1, active compounds read low): 1.01
- normalized growth (locus YGL253W, strain hxk2, active compounds read low): 0.972
- normalized growth (locus YHR013C, strain ard1, active compounds read low): 1.02
- normalized growth (locus YHR027C, strain rpn1, active compounds read low): 0.998
- normalized growth (locus YHR030C, strain SLT2, active compounds read low): 0.947
- normalized growth (locus YHR079C, strain IRE1, active compounds read low): 0.953
- normalized growth (locus YHR142W, strain chs7, active compounds read low): 0.989
- normalized growth (locus YJL092W, strain hpr5, active compounds read low): 1.01
- normalized growth (locus YJL095W, strain BCK1 (second series), active compounds read low): 1.01
- normalized growth (locus YJL095W, strain BCK1, active compounds read low): 0.981
- normalized growth (locus YJL115W, strain asf1, active compounds read low): 1.02
- normalized growth (locus YJL129C, strain trk1, active compounds read low): 1
- normalized growth (locus YJL154C, strain vps35, active compounds read low): 1.01
- normalized growth (locus YJL164C, strain tpk1, active compounds read low): 0.968
- normalized growth (locus YJL166W, strain qcr8, active compounds read low): 0.98
- normalized growth (locus YJL187C, strain SWE1, active compounds read low): 1.01
- normalized growth (locus YJR066W, strain TOR1, active compounds read low): 0.936
- normalized growth (locus YKL160W, strain elf1, active compounds read low): 1.05
- normalized growth (locus YKR026C, strain gcn3, active compounds read low): 1.01
- normalized growth (locus YKR091W, strain srl3, active compounds read low): 1
- normalized growth (locus YLL001W, strain dnm1, active compounds read low): 0.952
- normalized growth (locus YLL026W, active compounds read low): 1
- normalized growth (locus YLL041C, strain sdh2, active compounds read low): 0.997
- normalized growth (locus YLR027C, strain aat2, active compounds read low): 0.999
- normalized growth (locus YLR113W, strain HOG1, active compounds read low): 0.95
- normalized growth (locus YLR221C, strain rsa3, active compounds read low): 0.953
- normalized growth (locus YLR258W, strain gsy2, active compounds read low): 1.02
- normalized growth (locus YLR262C, strain YPT6 (second series), active compounds read low): 1.01
- normalized growth (locus YLR320W, strain mms22, active compounds read low): 0.975
- normalized growth (locus YLR342W, strain FKS1, active compounds read low): 1
- normalized growth (locus YLR357W, strain rsc2, active compounds read low): 1.02
- normalized growth (locus YLR370C, strain arc18, active compounds read low): 1
- normalized growth (locus YLR384C, strain iki3, active compounds read low): 1.01
- normalized growth (locus YML120C, strain ndi1, active compounds read low): 0.963
- normalized growth (locus YMR058W, strain fet3, active compounds read low): 1.01
- normalized growth (locus YMR125W, strain sto1, active compounds read low): 1
- normalized growth (locus YMR129W, active compounds read low): 0.985
- normalized growth (locus YMR205C, strain PFK2, active compounds read low): 1
- normalized growth (locus YMR231W, strain pep5, active compounds read low): 1
- normalized growth (locus YNL071W, strain lat1, active compounds read low): 1.01
- normalized growth (locus YNL183C, strain NPR1, active compounds read low): 0.904
- normalized growth (locus YNL209W, strain ssb2, active compounds read low): 1.01
- normalized growth (locus YNL248C, strain rpa49, active compounds read low): 1.01
- normalized growth (locus YNL322C, strain KRE1 (second series), active compounds read low): 1.02
- normalized growth (locus YNR049C, strain mso1, active compounds read low): 1
- normalized growth (locus YOR001W, strain rrp6, active compounds read low): 0.929
- normalized growth (locus YOR070C, strain gyp1, active compounds read low): 1.02
- normalized growth (locus YOR080W, strain dia2, active compounds read low): 1.01
- normalized growth (locus YOR083W, strain WHI5, active compounds read low): 0.966
- normalized growth (locus YOR106W, strain vam3, active compounds read low): 1
- normalized growth (locus YOR231W, strain MKK1, active compounds read low): 0.969
- normalized growth (locus YOR265W, strain rbl2, active compounds read low): 1
- normalized growth (locus YOR270C, strain vph1, active compounds read low): 0.771 (active)
- normalized growth (locus YOR290C, strain snf2, active compounds read low): 1.01
- normalized growth (locus YPL051W, strain arl3, active compounds read low): 1.06
- normalized growth (locus YPL078C, strain atp4, active compounds read low): 1.03
- normalized growth (locus YPL106C, strain sse1, active compounds read low): 1.04
- normalized growth (locus YPL240C, strain hsp82, active compounds read low): 1.01
- normalized growth (locus YPL256C, strain CLN2, active compounds read low): 0.942
